Experimental findings from PubChem BioAssay (NCI) are described below.

About 83,000 compounds went through this panel and 20% of them were active in at least one assay; those are over-represented in the sample as a whole.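 Single-concentration screen, 48 h exposure, 96-well plates. Endpoint: percent growth. Below 10 = active.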 Values without a mark were called inactive. Active and inactive are the calls of the source.

The first assay relates to DU-145 prostate. Briefly: NCI-60 one-dose screen, 48 h (100 = growth as untreated, 0 = no growth, -100 = all killed). The following applies: 10 µM unless noted.
Turning to `COc1ccc(-c2ccc(-c3ccc(C(=N)N)o3)o2)cc1`, the growth was 6.23% (active).

As for `CC(C)c1nc(N(C)S(C)(=O)=O)nc(-c2ccc(F)cc2)c1/C=C/C(=O)C[C@@H](O)CC(=O)O`, the growth was 102%.

Take `CCOc1cc(\C=N/N=C(N)/C(N)=N\N=C/c2ccc(O)c(OCC)c2)ccc1O`: the growth was 111%.

A further assay relates to K-562 leukemia. Described as above. The conditions noted are these: 10 µM unless noted.
In the case of `C=C1C(=O)O[C@H]2[C@H]1CC/C(COC(=O)NCc1ccc(Cn3c(=O)sn(CCCC)c3=O)cc1)=C\CC[C@@]1(C)O[C@@H]21`, the growth is 0.885% (active).

Turning to `O=C(Nc1ncc(Cc2ccccc2)s1)c1cc(-c2ccccc2)nc2ccccc12`, the growth was 103%.

Turning to `CC(=O)Oc1ccccc1C(=O)N(Cc1ccc2c(Cl)cc(Cl)c(O)c2n1)c1ccccc1`, the growth is 22.5%.

`O=C(Nc1ccccc1)Nc1ccccc1CNc1nc(Nc2ccc(OCCN3CCCC3)cc2)ncc1Cl`: the growth was 7.08% (active).

Consider `C#Cc1ccc(NC(=O)Cc2ccc(/C=C/C(=O)c3nccn3C)cc2)cc1`, for which the growth is 18.2%.

As to `O=C(O)c1nn(-c2ccc(Cl)cc2)nc1N1CCCC1`, the growth was 87.2%.

Turning to `CCc1ccc(Cc2cnc(NC(=O)c3cc(C)oc3C)s2)cc1`, the growth is 14.6%.

In the case of `O=C(NCCN1CCOCC1)c1cncnc1Nc1ccc2c(ccn2Cc2ccccn2)c1`, the growth is 116%.

For the compound `CC/C(=C(/c1ccc(Cl)cc1)c1ccc(OCCN2CCCCCC2)cc1)c1ccccc1`, the growth is 19.8%.

Take `CC(=O)OCC(=O)O[C@@H]1C[C@]2(C(C)C)O[C@@]1(C)[C@@H]1CC[C@@H](C)[C@H]1[C@@H]2OC(=O)/C=C/c1ccccc1`: the growth is 67.5%.

As to `COc1ccc(C(=O)/C=C/c2ccc(C)cc2)cc1S(N)(=O)=O`, the growth was 3.04% (active).

Consider `Cc1ccc(Nc2oc(-c3ccccc3)nc2[P+](c2ccccc2)(c2ccccc2)c2ccccc2)cc1`, for which the growth is 0.645% (active).

Take `COc1ccc(N/N=C/c2ccc3c(c2)Sc2ccccc2N3C)cc1`: the growth is 4.21% (active).

With `COc1ccc(N2C(=O)/C(=C/C(Cl)=C/c3ccc([N+](=O)[O-])cc3)SC2=S)cc1`, the growth was 0.935% (active).

Consider `COc1ccc(C2=C/C(=C\c3ccccc3O)C(=O)N2Cc2ccccc2)cc1`, for which the growth is 51.1%.

For `COC(=O)[C@H]1Cc2c([nH]c3ccccc23)[C@H](c2ccc3c(c2)OCO3)N1`, the growth is 99.3%.

On to `O=C(Nc1ncc(Cc2ccccc2)s1)c1ccc2c(c1)OCCO2`, for which the growth was 8.32% (active).

Turning to `CC(=O)CC(=O)c1ccccc1.[Cu+2]`, the growth is 99%.

For the compound `COC1CC(O)C2=C(CC3C(/C(C)=C\CC=C(C)C)CCC3(C)O2)C1=O` (configuration not stated), the growth is 96.7%.

Turning to `Nc1c(C(=O)c2ccc(Cl)cc2)sc(Nc2ccccc2)c1-c1nc2ccccc2s1`, the growth was 55.2%.

For the compound `C=CC(=O)Nc1ccc2ncnc(Nc3cccc(NS(=O)(=O)CCC)c3Cl)c2c1`, the growth is 67.2%.

With `CCN1C(=O)N(CC)C2C1NC(=S)N2/N=C/C=C/c1ccccc1` (configuration not stated), the growth is 10.9%.

For the compound `Oc1cccc2c1NCCC2`, the growth was 13.5%.

Take `CCOC(=O)c1cnc2sc(-c3ccc(OC)cc3)nc2c1Cl`: the growth is 107%.

Consider `Cc1ccc2nc(/C=C/c3ccc(N(C)C)cc3)cc(C)c2c1`, for which the growth was 19.8%.

In the case of `C=CCOC(=O)C1=C(C)N(CC)C(=O)N(CC)C1c1c(Cl)n(C)c2ccccc12` (configuration not stated), the growth is 93%.

Turning to `C=C(C)[C@@H]1CC[C@]2(COC(=O)c3cccnc3)CC[C@]3(C)[C@H](CC[C@@H]4[C@@]5(C)CCCN(C(=O)c6cccnc6)C(C)(C)[C@@H]5CC[C@]43C)[C@@H]12`, the growth was 13.7%.

Take `COc1ccc(C2=NN3C(C2)c2cc(Br)ccc2OC3c2ccncc2)cc1` (configuration not stated): the growth was 74.8%.

For `C=CC(=O)NCc1cccc(Nc2ncc(Br)c(NCCCNC(=O)C3CCC3)n2)c1`, the growth was 9.33% (active).

With `O=C(O)/C=C/c1cn(-c2ccccc2)nc1-c1ccc(F)cc1`, the growth is 100%.

Take `CCNCCNc1c(C)c(-c2ccc(C(F)(F)F)cc2)c(C#N)c2nc3ccccc3n12`: the growth is 54.8%.

Regarding `O=C1CCc2c(sc3[nH]c(=S)n(-c4cc(C(F)(F)F)cc(C(F)(F)F)c4)c(=O)c23)C1`, the growth is 22.5%.

Consider `COc1cc2cc(Oc3ccc(NC(=O)Nc4ccc(F)c(C(F)(F)F)c4)cc3)c(C)nc2cc1OCCN1CCCCC1`, for which the growth was -34.7% (active).

As for `Cc1ccc2c(c1)CC(O)CC1C(=O)N(CCO)CC(=O)N21` (configuration not stated), the growth is 101%.
